Over roughly 81,000 sequences, “one-hybrid fitness for binding parS DNA” has its median near -0.17; the highest 2% begin near 0.51. The sample holds the highest values, similar sequences and a random draw of the others, so the mix is not that of the screen.
B1: Caulobacter ParB omega fusion; a variant is named by its letters at X, in order, B8GW30 (parent)
chain: MESVVVGEPGMSEGRRGLGRGLSALLGEVDAAPAQAPGEQLGGSREAPIEILQRNPDQPRRTFREEDLEDLSNSIREKGVLQPILVRPSPDTAGEYQIVAGERAWRAAQRAGLKTVPIMVRELDDLAVLEIGIIENVQRADLNVLEEALSYKVLMEKFERTQENIAQTIGKSXSHVANXMRLLXLPDEVQSYLVSGELTAXHARAIAAAADPVALAKQIIEGGLSVRETEALARKAPNLSAGKSKGGRPPRVKDTDTQALESDLSSVLGLDVSIDHRGSTGTLTITYATLEQLDDLCNRLTRGI

Variants of: B1
Experiment: one-hybrid fitness for binding parS DNA (scaled: cognate 1, non-cognate 0); higher = stronger binding
Conditions: with parS DNA site
How it was run: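 Caulobacter ParB libraries with four specificity codons randomised were screened by bacterial one-hybrid selection in the E. coli USO strain, using a HIS3 reporter whose site lies 19 bp from the promoter. Selection ran for 48 hours at 37°C on M9 lacking histidine, with 0.1 mM IPTG and 5 mM 3-AT. Plasmids were Illumina-sequenced before and after selection, three replicate libraries were pooled, and variants with under 10 reads were dropped. Fitness is the log change in each variant's read ratio to wild type, rescaled against the cognate and non-cognate sites.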

one-hybrid fitness for binding parS DNA, 0.412:
RQCY

one-hybrid fitness for binding parS DNA, 0.945:
RQGG

one-hybrid fitness for binding parS DNA, ≤ 0.2:
TKTN
ESQE
PCYG
FVTS
VWVK
TAGS
QLHQ
GGAM
MKCT
RQGQ
RQCR
RQSD
RQSH
NETE
YGVD
VVSY
LSGR

one-hybrid fitness for binding parS DNA, 0.97:
RQCG

one-hybrid fitness for binding parS DNA, 0.234:
RQGF

one-hybrid fitness for binding parS DNA, 0.984:
RQSG
